Broadly, the inhibition is the drop in the measured response relative to a control, in per cent.

Inhibition data for 16 compounds are collected here from ChEMBL document CHEMBL1961873, “Compounds: GSK PKIS; Assays: Nanosyn kinase panel” (2012).

Structures are written as SMILES.
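Further: values are mean inhibition of PDK1.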

For this assay, the target named is T1, 3-phosphoinositide-dependent protein kinase 1 (Homo sapiens) (UniProt O15530).
T1 sequence (whole entry): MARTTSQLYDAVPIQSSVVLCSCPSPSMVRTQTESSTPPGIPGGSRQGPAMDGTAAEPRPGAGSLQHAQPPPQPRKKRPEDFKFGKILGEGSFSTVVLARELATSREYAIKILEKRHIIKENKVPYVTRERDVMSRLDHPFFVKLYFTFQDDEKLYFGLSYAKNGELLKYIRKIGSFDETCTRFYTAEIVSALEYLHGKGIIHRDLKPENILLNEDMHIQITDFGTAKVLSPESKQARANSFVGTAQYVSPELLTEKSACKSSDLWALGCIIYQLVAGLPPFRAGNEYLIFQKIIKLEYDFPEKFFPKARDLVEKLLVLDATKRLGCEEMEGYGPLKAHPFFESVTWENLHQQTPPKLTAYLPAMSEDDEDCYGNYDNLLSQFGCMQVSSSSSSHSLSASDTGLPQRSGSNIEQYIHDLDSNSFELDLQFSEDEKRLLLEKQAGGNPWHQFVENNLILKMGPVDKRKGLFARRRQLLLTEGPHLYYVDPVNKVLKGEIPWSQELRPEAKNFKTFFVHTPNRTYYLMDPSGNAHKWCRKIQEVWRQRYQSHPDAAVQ
Particulars: at 0.1 µM.
For the compound `CCCNc1cccc(-n2ncc3c(N/N=C/c4ccncc4)ncnc32)c1`, the inhibition came to 1.19%.

Consider `O=C(O[C@H]1CN[C@H](C#Cc2cc3ncnc(Nc4ccc(OCc5cccc(F)c5)c(Cl)c4)c3s2)C1)N1CCOCC1`, for which the inhibition is 0.08%.

As to `Cc1cc(O)cc(C)c1/C=C/c1cncc(C(=O)OC(C)(C)C)c1`, the inhibition came out at 1.42%.

For the compound `O=C(O[C@H]1CN[C@H](C#Cc2cc3ncnc(Nc4ccc5c(cnn5Cc5ccccc5)c4)c3s2)C1)N1CCOCC1`, the inhibition was -1.36%.

As to `Cc1ccc(-c2cc3c(NC(=O)C4CC4)ncnc3o2)cc1`, the inhibition was determined as 1.92%.

On to `COc1cc(Nc2ncc(-c3ccccc3)o2)cc(OC)c1`, for which the inhibition was determined as 1.45%.

On to `CCOc1ccc2c(-c3ccnc(Nc4cc(OC)cc(C(F)(F)F)c4)n3)cnn2n1`, for which the inhibition came out at 1.07%.

For the compound `COC(=O)Nc1nc2ccc(Oc3ccc(NC(=O)Nc4cc(C(F)(F)F)ccc4F)cc3)cc2s1`, the inhibition amounted to 0.63%.

As for `COC(=O)Nc1nc2cc(Oc3ccc(NC(=O)Nc4ccccc4)cc3)ccc2[nH]1`, the inhibition was determined as 1.31%.

As for `CCn1c(-c2nonc2N)nc2cncc(C(=O)NCCNC)c21`, the inhibition was 1.56%.

Regarding `COc1ccc(Nc2ncc(-c3ccccc3)o2)cc1OC`, the inhibition came out at 2.22%.

With `N#Cc1ccc2c(-c3ccnc(NC4CC4)n3)c(-c3ccc(F)cc3)nn2c1`, the inhibition was found to be 0.01%.

Consider `Fc1cccc(COc2ccc(Nc3ncncc3C#Cc3ccccc3)cc2Cl)c1`, for which the inhibition was 3.09%.

Regarding `CNC(=O)c1ncccc1Nc1nc(Nc2cc3c(cc2OC)CCCN3C(=O)CN(C)C)nc2[nH]ccc12`, the inhibition stood at 3.18%.

As to `NS(=O)(=O)c1cccc(N/C=C2\C(=O)Nc3ccccc32)c1`, the inhibition was 4.6%.

`CS(=O)(=O)CCNCc1ccc(-c2ccc3ncnc(Nc4ccc(OCc5ccccc5)cc4)c3c2)o1`: the inhibition came to 1.7%.
